Hits are enriched below; roughly 1.1% of the tested compounds scored in any of these assays.
Mtb BioA inh – BioA (M. tuberculosis) enzyme inhibition. purified M. tuberculosis BioA enzyme, plate reader. 0.096% of 360,000 active. AID 602481. inhibition, % at 9.99 µM; in the data active = inhibition above about 40%; inconclusive = no clear call, values can overlap the other calls
PrP UTR inh – suppresses PrP 5' UTR mRNA reporter expression. AID 488862. cell-based PrP 5' UTR mRNA reporter, plate reader. 0.35% of 340,000 active. inhibition, % (test concentration not listed); in the data active = inhibition above about 52%
Yp Topo-I inh – blocks Yersinia pestis topoisomerase I activity. Y. pestis Topo-I cleavage product accumulation, plate reader. 0.064% of 360,000 active. activity, % at 10 µM. AID 504884; in the data active = activity above about 50%, passing the limit was not always enough; inconclusive = no clear call, values can overlap the other calls
FadD28 binding – M. tuberculosis FadD28 bisubstrate binding inhibition; FadD28 bisubstrate probe binding, fluorescence polarization; inhibition, % at 12.5 µM; 0.22% of 360,000 active; in the data active = inhibition above about 8.5%, passing the limit was not always enough; inconclusive = no clear call, values can overlap the other calls
PfHsp40 rescue – restores yeast growth despite PfHsp40 toxicity; growth rescue, % at 12.5 µM; S. cerevisiae expressing PfHsp40, growth rescue, ATP luminescence; 0.68% of 340,000 active; in the data active = growth rescue above about 28%, passing the limit was not always enough; inconclusive = no clear call, values can overlap the other calls;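 note: yeast W303a lacking pdr1 and pdr3 grown in galactose medium; growth measured after three days at 30 °C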
Each line names hits and unclear results; the compound was inactive in the other large screens.

CNC[C@@H]1Oc2ccc(NC(=O)Nc3cccc4ccccc34)cc2CC(=O)N([C@H](C)CO)C[C@H]1C	none (no result: PrP UTR inh, Yp Topo-I inh, FadD28 binding, PfHsp40 rescue)
Oc1c(C(Nc2cccc(C(F)(F)F)c2)c2ccncc2)ccc2cccnc12 (configuration not stated)	PfHsp40 rescue 381 (no result: Mtb BioA inh)
O=C(NCCC(=O)N1CCCCCCC1)c1ccc(Br)cc1	PfHsp40 rescue 70
Oc1c(Br)c(Br)c(Br)c(Br)c1Br	FadD28 binding 41.5, PfHsp40 rescue 30.7
CCCNC(=O)N(C)C[C@@H]1Oc2cc(C#CCC(C)C)ccc2S(=O)(=O)N([C@@H](C)CO)C[C@@H]1C	none (no result: PrP UTR inh, Yp Topo-I inh, FadD28 binding, PfHsp40 rescue)
C=CCC[C@@H](Cc1ccc(F)cc1)C(=O)OC[C@@H](Cc1c[nH]c2ccccc12)NC(=O)[C@H](CC=C)CC(=O)NCCO	none
Cc1cc(C)nc(-n2nc(C)c(Sc3ccc(F)cc3)c2N)n1	PfHsp40 rescue 89
CC(=O)c1cnn(-c2ccc(Cl)cc2)c1C	none
COc1ccccc1-c1ccc([C@H]2[C@@H](CO)N(C(=O)c3cccc(F)c3)[C@H]2C#N)cc1	none (no result: PrP UTR inh, Yp Topo-I inh, FadD28 binding, PfHsp40 rescue)
N#C/C(=C\c1cccc(Oc2ccccc2)c1)C(=O)N1CCOCC1	PfHsp40 rescue 235
Cc1ccc(/C=C2\SC(=S)N(CCC(=O)NNC(=O)c3ccccc3O)C2=O)cc1	none (no result: FadD28 binding)
S=C(NCc1ccccc1)NC1CCCc2ccccc21 (configuration not stated)	PfHsp40 rescue 36 (no result: Mtb BioA inh)
CCCNc1nc(C)cc(-c2cc(C(=O)Nc3ccccc3)on2)n1	PfHsp40 rescue 196
CC(C)NC(=O)N(C)C[C@H]1OCCCC[C@@H](C)Oc2ccc(NS(C)(=O)=O)cc2C(=O)N([C@H](C)CO)C[C@@H]1C	none (no result: PrP UTR inh, Yp Topo-I inh, FadD28 binding, PfHsp40 rescue)
Cc1ccc(C(=O)O)cc1NC(=S)NC(=O)c1ccc(-c2ccccc2)cc1	PfHsp40 rescue 113
COc1cc(/C=C(\C#N)C(=O)N2CCOCC2)cc(Br)c1O	none
c1ccc(-c2ccccc2-c2nc(-c3ccncc3)no2)cc1	PfHsp40 rescue 32
Cc1noc(C)c1NC(=O)N(C)C[C@@H]1Oc2c(NC(=O)C3CC3)cccc2C(=O)N([C@@H](C)CO)C[C@H]1C	none (no result: PrP UTR inh, Yp Topo-I inh, FadD28 binding, PfHsp40 rescue)
COc1ccc(N=C(C)C2=C(O)c3ccccc3C2=O)cc1	none
Cc1ccc2nc(-c3cc(-c4ccccc4)no3)cn2c1	none
COc1cc(/C=C(\C#N)C(=O)c2ccc(O)c(O)c2)cc(I)c1O	FadD28 binding 12.1
CCC(Oc1ccccc1)C(=O)Nc1ncc([N+](=O)[O-])s1 (configuration not stated)	PfHsp40 rescue 166 (no result: Mtb BioA inh)
COCCCNc1c2c3c(cccc3[nH]c1=O)C(=O)c1ccccc1-2	FadD28 binding 58
Cc1[nH]c2ccc(C(=O)NC3CCC(C)CC3)cc2c1C (configuration not stated)	none
O=C(O)c1cccc(NC(=S)NC(=O)c2ccc(-c3ccccc3)cc2)c1	none (no result: Mtb BioA inh)
CO[C@H]1CN(C)C(=O)c2cc(NC(=O)C3CC3)ccc2OC[C@H](C)N(Cc2cccc(F)c2)C[C@@H]1C	none (no result: PrP UTR inh, Yp Topo-I inh, FadD28 binding, PfHsp40 rescue)
Cc1cc(C)nc(SCc2cc(=O)c(OC(=O)c3ccc(S(=O)(=O)N4CCCC4)cc3)co2)n1	PfHsp40 rescue 130 (no result: Mtb BioA inh)
N#CC1=C(N)Oc2c(oc(CO)cc2=O)C1c1ccsc1 (configuration not stated)	none
Cc1n[nH]c(C)c1N=Nc1ccc(Br)cc1	PfHsp40 rescue 242
CCOC(=O)c1ccc(N2C(=O)CC(N3CCCC(C)C3)C2=O)cc1 (configuration not stated)	PfHsp40 rescue 585
COCC(=O)Nc1ccc2c(c1)[C@H]1C[C@@H](CC(=O)N3CCOCC3)O[C@H](CO)[C@H]1O2	none (no result: PrP UTR inh, Yp Topo-I inh, FadD28 binding, PfHsp40 rescue)
CO[C@@H]1CN(C)C(=O)c2cc(NS(=O)(=O)c3ccccc3C)ccc2OC[C@@H](C)NC[C@H]1C	none (no result: PrP UTR inh, Yp Topo-I inh, FadD28 binding, PfHsp40 rescue)
CNc1ccccc1C(=O)OC	none
Cc1c(C(=O)NCCSCc2cccc(C(F)(F)F)c2)cnn1-c1ccc(Cl)cc1	PfHsp40 rescue 315
CCCSc1ccc([C@@H]2[C@@H]3C(=O)N(C)C(=O)[C@@H]3[C@]3(C(=O)OC)CCCN23)cc1OC	PfHsp40 rescue 63
Oc1cc(O)cc(-c2cc3ccc(O)cc3o2)c1	none
O=C(Cn1cnc2ccccc2c1=O)c1cccs1	PfHsp40 rescue 41.3
Cc1cnc(N)c2c(=O)oc3ccccc3c12	none
O=C(N/N=C/c1cc(Br)ccc1O)c1ccccc1Cl	PfHsp40 rescue 466
O=C(NCCc1ccccc1)c1ccc2c(=O)[nH]c3c(C(=O)NCC4CCCO4)sc(=S)n3c2c1 (configuration not stated)	FadD28 binding 61.4
CO[C@@H]1CN(C)C(=O)c2cc(NS(=O)(=O)c3ccccc3F)ccc2OC[C@H](C)NC[C@H]1C	none (no result: PrP UTR inh, Yp Topo-I inh, FadD28 binding, PfHsp40 rescue)
CCc1ccc(C(C)NC(=S)NC2CCCCC2)cc1 (configuration not stated)	PfHsp40 rescue 83

Compound activity as filed in PubChem BioAssay.
